# From PubChem BioAssay
# Most compounds without a hit are left out; they make up all but 1.4% or so of the library.
# Sa ugtP lethal: growth inhibition of ugtP-null S. aureus, primary screen, RN4220 ugtP deletion, OD600; 16 h; growth inhibition, % (no concentration beside the values); AID 1259309, 2017; actives 0.54% (n = 330,000); in the data active = growth inhibition above about 68%;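 also: plate controls were untreated wells for no effect and antibiotic for full effect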
# PrPC surface inh: inhibitors of human cell surface prion protein PrPC, primary screen, cell-based, TR-FRET; Major prion protein (Homo sapiens), P04156; TR-FRET read-out; inhibition, % at 13.8 µM; actives 0.43% (n = 370,000); AID 720596, 2013; in the data active = inhibition above about 24%; also: 0% = median of the test wells and 100% = reference compound wells
# VHR inh abs: VHR1 phosphatase inhibitors, primary screen, biochemical, absorbance, uHTS; Dual specificity protein phosphatase 3 (Homo sapiens), P51452; recombinant VHR phosphatase, pNPP absorbance; inhibition, % at 13.3 µM; actives 0.52% (n = 290,000); AID 1654, 2009; in the data active = inhibition above about 50%
# BJeLR viability: MLPCN primary cell-based screen for lethality selective to Ras in HRASV12 cells. BJeLR (HRASV12) viability, CellTiter-Glo ATP luminescence, 48 h. inhibition, % (concentration not given with the values). actives 0.17% (n = 300,000); in the data active = inhibition above about 50%
# Sa RN4220 lethal: growth inhibition of S. aureus RN4220, primary screen, OD600. actives 0.33% (n = 330,000). inhibition, % (test concentration not listed). AID 1259311, 2017. 16 h; in the data active = inhibition above about 85%;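 also: plate controls were untreated cells for no effect and reference antibiotic for full effect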
# 3CLpro inhibitor: SARS-CoV 3CLpro protease inhibitors, primary screen, biochemical, quenched FRET. recombinant SARS-CoV 3CLpro, quenched FRET peptide cleavage. AID 1706, 2009. inhibition, % at 6 µM. actives 0.14% (n = 290,000); in the data active = inhibition above about 12%
# PrPC confirm: confirmation of inhibitors of cell surface human prion protein, confirmation, cell-based, TR-FRET | shares compounds with PrPC surface inh | cell surface PrPC level | inhibition, % at 13.8 µM | actives 65% (n = 1,500) | AID 743200, 2013; in the data active = inhibition above about 25%
# LD9 tox: cytotoxicity in LD9 cells, cytotoxicity control for cell surface PrPc inhibitor project, cell-based, luminescence, high throughput; shares compounds with PrPC surface inh; luminescence viability; inhibition, % at 13.8 µM; actives 29% (n = 1,500); AID 743201, 2013; in the data active = inhibition above about 9.5%
# * marks the source's active call; other numbers are inactive results; x = no result given.
SMILES,Sa ugtP lethal,PrPC surface inh,VHR inh abs,BJeLR viability,Sa RN4220 lethal,3CLpro inhibitor,PrPC confirm,LD9 tox
CC=C(C)C(=O)OC1C(O)c2c(ccc3ccc(=O)oc23)OC1(C)C (centres undefined),-5.3,x,x,x,8.1,x,x,x
CC(=O)NC(c1ccc2ccccc2c1)c1ccc2cccnc2c1O (centres undefined),x,38.5*,6.1,35.0,x,-2.8,24.9*,30.6*
Cc1ccc(-c2cc(C(=O)NCc3cnn(C)c3C)c3cc(Br)ccc3n2)cc1,3.0,14.7,23.5,-10.2,-2.7,-5.6,x,x
O=C1C=C(c2ccnc3cc(Cl)ccc23)CC(c2ccc3c(c2)OCO3)C1 (centres undefined),5.8,x,x,x,2.6,x,x,x
NC(=O)c1ccc(-c2ccc(Br)cc2)o1,8.5,52.6*,14.1,6.3,5.6,2.4,63.4*,-8.7
Cc1ccc2c(c1)[C@H]1[C@H](CO2)[C@H](c2ccccc2)[C@]2(C)C(=O)Nc3ccc(Cl)cc3C(=O)N12,x,24.8*,x,x,x,x,14.2,-7.3
O=C(Nc1ccccc1)Nc1cc(Cl)cc(Cl)c1,x,13.0,19.4,-4.2,x,7.7,x,x
COc1ccc(OC)c(CC(=O)Nc2ccc3c(c2)c(=O)n(C)n3Cc2cccc(C(F)(F)F)c2)c1,x,82.0*,x,x,x,x,29.1*,3.7
CCCOc1ccc(C2NC(=S)NC(C)=C2C(=O)c2ccccc2)cc1OC (centres undefined),3.7,49.6*,-26.0,-1.3,5.0,-0.9,53.0*,-6.6
Fc1cccc(Cc2c(-c3ccco3)nc3ccc(Br)cn23)c1,x,50.8*,x,x,x,x,70.2*,-0.4
CC1=CC(C)CC(C)OC(=O)CC(c2ccc(O)cc2)NC(=O)C(Cc2c(Br)[nH]c3ccccc23)N(C)C(=O)C(C)NC(=O)C(C)C1 (centres undefined),x,32.1*,x,x,x,x,24.6*,10.7*
O=C(CSc1cccc2cccc(Cl)c12)OCC(=O)N1CCN(C(=O)c2ccco2)CC1,-2.2,42.9*,7.9,7.1,2.1,5.8,43.7*,-0.6
CC1=C(C(=O)c2ccccc2)C(c2ccc(O)cc2)NC(=S)N1 (centres undefined),4.9,-3.5,-6.5,7.7,4.3,-1.1,x,x
CCOC1OC(C(=O)N2CCN(Cc3ccc4c(c3)OCO4)CC2)=CC(c2coc3ccccc3c2=O)C1CCCO (centres undefined),-1.1,x,x,x,2.2,x,x,x
COC(=O)[C@@H](NC(=O)NCc1ccc(F)cc1)C(C)C,1.2,4.0,23.4,-2.9,2.3,1.1,x,x
CCc1ccc(C2C(C#N)=C(N)SC(N)=C2C#N)cc1,-9.5,5.7,1.5,13.0,1.0,3.5,x,x
Cc1ccc(CN2CCCCC(NC(=O)c3ccc(COc4ccccc4)cc3)C2=O)cc1 (centres undefined),x,25.4*,x,x,x,x,19.1,0.7
CC[C@@]12C(=O)N(c3cccc(C)c3)C(=O)N1C(c1ccc(Br)cc1)C1C(=O)N(C(C)(C)C)C(=O)C12 (some centres undefined),-13.5,x,x,x,2.5,x,x,x
N#Cc1ccc(-c2nc3ccc(Br)cn3c2Cc2cccc(F)c2)cc1,x,29.2*,x,x,x,x,88.1*,1.3
COc1ccc(C(=O)Oc2ccc(F)cc2C(=O)/C=C/c2ccc(OC)c(OC)c2)cc1,3.5,-8.8,-11.0,-4.2,6.9,2.4,x,x
COc1ccc(OC)c(C2C(C(N)=O)=C(C)Nc3nc(-c4cccc(Cl)c4)nn32)c1 (centres undefined),13.0,42.4*,2.6,-0.3,5.5,2.3,33.8*,0.4
O=C(O)CC(NC(=O)c1sc2ccccc2c1Cl)c1ccc(OC2CCCC2)cc1 (centres undefined),-1.7,31.2*,-12.8,-10.1,3.0,10.8,28.5*,-5.2
COC(=O)C1=C(c2ccc(-c3ccccc3)c(F)c2)CC2CCC1N2C(=O)NCCNC(C)=O (centres undefined),-14.2,x,x,x,6.1,x,x,x
O=C(Nc1ccc2c(c1)OCO2)c1cc(C2CCCN(C(=O)CCc3ccccc3)C2)on1 (centres undefined),x,38.2*,x,x,x,x,25.4*,-1.0
COCCNC(=O)COC(=O)C=Cc1c(C)nn(Cc2ccc(Cl)cc2Cl)c1Cl,-5.8,x,x,x,7.9,x,x,x
SMILES,Sa ugtP lethal,PrPC surface inh,VHR inh abs,BJeLR viability,Sa RN4220 lethal,3CLpro inhibitor,PrPC confirm,LD9 tox
O=C(CSc1cccc2cccc(Cl)c12)NC1=NCCS1,-2.2,28.6*,5.8,9.1,3.1,2.8,44.6*,-3.8
COc1ccc(CC2C(=O)NC(C)C(=O)N(C)C3C(=O)N(C)C(Cc4ccc(O)c(c4)Oc4ccc(cc4)C3O)C(=O)NC(C)C(=O)NC(C)C(=O)N2C)cc1 (centres undefined),x,87.2*,x,x,x,x,94.9*,38.2*
O=S(=O)(Nc1cccc2cccnc12)c1ccccc1,x,53.8*,-47.0,74.5*,x,-2.7,39.5*,80.9*
Nc1ccc(S(=O)(=O)Nc2cnc3c(Cl)cccc3n2)cc1,x,-11.1,x,x,x,x,x,x
COc1ccc(C(=O)Nc2ccc(NC(=O)c3cc(OC)c(OC)c(OC)c3)cn2)cc1,2.5,43.5*,11.5,-16.9,-2.5,-4.9,37.6*,2.4
CSCCCc1cn(C(CO)C(=O)NCCCCCCCCCCC(=O)N2CCNCC2)nn1 (centres undefined),0.2,x,x,x,3.3,x,x,x
O=[N+]([O-])c1ccccc1/C=C/C=Nn1c(-c2ccco2)n[nH]c1=S,3.7,x,x,x,4.2,x,x,x
CC1CCC(=O)N(CCC(N=[N+]=[N-])c2ccccc2)CC1 (centres undefined),0.8,x,x,x,2.3,x,x,x
COc1ccc2c(C)cc(SCc3c(C)noc3C)nc2c1,-4.8,66.8*,7.2,6.8,10.7,-1.4,87.9*,-5.0
COc1ccc(C2C=CCN(C(=O)NC34CC5CC(CC(C5)C3)C4)CC(=O)N2Cc2ccc(F)cc2)cc1 (centres undefined),13.6,x,x,x,0.6,x,x,x
O=C(Cn1sc2ccccc2c1=O)Nc1ccccc1,x,0.3,x,x,x,x,x,x
Cc1ccc(C2C3C(=O)N(C)C(=O)C3[C@]3(Cc4ccccc4)C(=O)N(Cc4ccccn4)CC(=O)N23)o1 (some centres undefined),-1.2,x,x,x,4.5,x,x,x
COCCN1C(=O)NC(c2cccs2)C(C(C)=O)=C1C (centres undefined),-11.2,x,x,x,-2.9,x,x,x
Cc1csc(NC(=O)CSc2nc(C(C)C)nc3ccccc23)n1,11.7,83.9*,11.3,5.9,5.0,-3.1,105.1*,-4.7
CCOC(=O)c1sc(Nc2nc3c(OC)cccc3s2)cc1C,-15.2,40.0*,-9.7,-11.3,-6.9,2.0,47.5*,-6.5
COc1ccc2c(c1)C(=O)N1[C@H]3c4cc(C)ccc4OC[C@@H]3[C@H](c3ccccc3)[C@]1(C)C(=O)N2,x,33.7*,x,x,x,x,23.4,-5.8
Cc1ccc(Cc2c(-c3ccc(C#N)cc3)nc3ccc(Br)cn23)cc1,x,42.1*,x,x,x,x,46.7*,1.6
